PubChem BioAssay (Tox21)
Values joined by “and” are separate entries in the source; they are usually repeats but may differ in a detail not shown here. Identical values can stand only once. Results filed as inconclusive are left out. Active and inactive are the calls of the source. Unless noted, the call rests on the fitted dose curve; in most records, active means well fitted curve in the direction sought with a large enough effect in the repeat runs; inconclusive means weak or mixed curves; inactive means no such curve, though single readings can be large; an effect the other way counts as inactive or inconclusive.

Tests used:
[1] = qHTS assay for small molecules that induce genotoxicity in human embryonic kidney cells expressing luciferase-tagged ATAD5 (AID 651632); further: nearly all actives have a fitted effect of over 15% in size; further: potency means the concentration at half of the fitted maximal effect
Procedure, shortened: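 HEK293T cells carrying luciferase-tagged ATAD5 were given compound or DMSO vehicle and incubated 16 hr at 37C, 5% CO2. Luciferase activity was read after 30 min at room temperature with Amplite; a rise signals genotoxic stress.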

[2] = qHTS assay for small molecule agonists of the p53 signaling pathway - cell viability (AID 651633; calls by dose curve; further: nearly all actives have a fitted effect of over 30% in size; further: potency means the concentration at half of the fitted maximal effect)
Procedure, shortened: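 Viability counter-read: CellTiter-Glo luminescence (30 min, room temperature) in the same p53RE-bla plates. These plates had been exposed to compounds for 16 h at 37 C.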

[3] = qHTS assay for small molecules that induce genotoxicity in human embryonic kidney cells expressing luciferase-tagged ATAD5 - cell viability (AID 651634; calls by dose curve; further: nearly all actives have a fitted effect of over 25% in size; further: potency means the concentration at half of the fitted maximal effect)
Procedure, shortened: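 HEK293T cells carrying luciferase-tagged ATAD5, 2,000 cells/well, exposed to compound for 15.5 hr at 37C. Viability read as live-cell protease activity by CellTiter-Fluor fluorescence after 30 min at 37C.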

[4] = qHTS assay for small molecule disruptors of the mitochondrial membrane potential - cell viability (AID 720634; calls by dose curve; further: nearly all actives have a fitted effect of over 20% in size; further: potency means the concentration at half of the fitted maximal effect)
Procedure, shortened: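 HepG2 cells, 2,000 per well, attached overnight, then treated 1 hr at 37 C, 5% CO2. Viability read as ATP by CellTiter-Glo luminescence after 30 min at room temperature. Read in the same wells as the m-MPI membrane-potential dye assay.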

[5] = qHTS assay for small molecule disruptors of the mitochondrial membrane potential (AID 720635); further: potency means the concentration at half of the fitted maximal effect
Procedure, shortened: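 Mitochondrial membrane potential tracked with Mito-MPS dye, red aggregates (ex 540/em 590 nm) against green monomers (ex 490/em 535 nm). Compound treatment 1 hr at 37C, dye 30 min in HepG2.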

[6] = qHTS assay to test for compound auto fluorescence at 590 nm (red) in HepG2 cells (AID 720674); further: on the % scale 0 is the no-effect control and ±100 the full control effect
Procedure, shortened: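 Red autofluorescence (Ex/Em 540/590 nm, Rose Bengal sodium equivalents) was measured in HepG2 cells, 2,000 per well in MEM plus 10% FBS, plated overnight at 37 C. Readings were taken 1 hr after adding 23 nL compound or DMSO, at 37 C and 5% CO2.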

[7] = qHTS assay to test for compound auto fluorescence at 535 nm (green) in HepG2 cells (AID 720675); further: on the % scale 0 is the no-effect control and ±100 the full control effect
[8] = qHTS assay to test for compound auto fluorescence at 460 nm (blue) in HEK293 cells (AID 720678); further: on the % scale 0 is the no-effect control and ±100 the full control effect
Procedure, shortened: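 HEK293, 2,000 cells/well, 10% dialyzed FBS; attach 4-5 hr 37C; pin compound or DMSO; o/n 37C/5% CO2; fluorescence 405/460 nm; triamterene-equivalent units.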

[9] = qHTS assay to test for compound auto fluorescence at 590 nm (red) in HEK293 cells (AID 720679); further: on the % scale 0 is the no-effect control and ±100 the full control effect
Procedure, shortened: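 Intensity at 540nm excitation and 590nm emission is reported as Rose Bengal sodium-equivalent autofluorescence. Measurements followed overnight exposure (37C, 5% CO2) of HEK293 cells, 2,000 per well, to 23 nL compound.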

[10] = qHTS assay to test for compound auto fluorescence at 535 nm (green) in HEK293 cells (AID 720680); further: on the % scale 0 is the no-effect control and ±100 the full control effect
[11] = qHTS assay to test for compound auto fluorescence at 460 nm (blue) in HEK293 cell free culture (AID 720681); further: on the % scale 0 is the no-effect control and ±100 the full control effect
Procedure, shortened: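 Blue fluorescence (Ex 405/Em 460 nm, triamterene-equivalent) was read immediately after pin transfer of compound or DMSO into medium (DMEM, 10% FBS) without cells.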

[12] = qHTS assay to test for compound auto fluorescence at 535 nm (green) in HEK293 cell free culture (AID 720682); further: on the % scale 0 is the no-effect control and ±100 the full control effect
Procedure, shortened: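 Compounds were pin-transferred into cell-free DMEM with 10% FBS, and green fluorescence was read at excitation 485 nm and emission 535 nm. Intensities were expressed as fluorescein-equivalent values.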

[13] = qHTS assay to test for compound auto fluorescence at 590 nm (red) in HEK293 cell free culture (AID 720683); further: on the % scale 0 is the no-effect control and ±100 the full control effect
Procedure, shortened: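 Red-channel autofluorescence of compounds in culture medium (DMEM, 10% FBS), no cells, measured at 540/590 nm. Rose Bengal sodium is the reference fluorophore for equivalence.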

[14] = qHTS assay to test for compound auto fluorescence at 590 nm (red) in HepG2 cell free culture (AID 720684); further: on the % scale 0 is the no-effect control and ±100 the full control effect
Procedure, shortened: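 Steps: dispense MEM/10% FBS medium, no cells; pin compound or DMSO vehicle; read red channel, Ex/Em 540/590 nm. Output given as Rose Bengal sodium equivalents.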

[15] = qHTS assay to test for compound auto fluorescence at 460 nm (blue) in HepG2 cell free culture (AID 720685); further: on the % scale 0 is the no-effect control and ±100 the full control effect
Procedure, shortened: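 Compound (23 nL) or DMSO pinned into cell-free MEM with 10% FBS; blue fluorescence read at 405/460 nm excitation/emission, expressed as auto-fluorescence equivalency to triamterene.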

[16] = qHTS assay to test for compound auto fluorescence at 535 nm (green) in HepG2 cell free culture (AID 720686); further: on the % scale 0 is the no-effect control and ±100 the full control effect
[17] = qHTS assay to test for compound auto fluorescence at 460 nm (blue) in HepG2 cells (AID 720687); further: on the % scale 0 is the no-effect control and ±100 the full control effect
Procedure, shortened: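 Blue-channel autofluorescence (Ex/Em 405/460 nm, triamterene-equivalent) was measured after 1 hr compound exposure at 37 C, 5% CO2. Cells were HepG2, plated overnight at 37 C in MEM plus 10% FBS.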

[18] = target: Glucocorticoid receptor (Homo sapiens) (UniProt P04150); experiment: qHTS assay to identify small molecule agonists of the glucocorticoid receptor (GR) signaling pathway (AID 720691; active means well fitted activation curve with a large enough effect in the signal ratio in the repeat runs, not every such curve was filed as active; the % refers to the signal ratio; further: on the % scale 0 is the no-effect control and ±100 the full control effect); settings: GR-bla HeLa, beta-lactamase reporter ratio, 18 h; activation: at 62.4 µM (top of the series)
Procedure, shortened: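 GR-bla HeLa cells carrying a GRE-driven beta-lactamase reporter, exposed to compounds for 18 h at 37 C. Reporter activation read as fluorescence after 2 h with LiveBLAzer B/G FRET substrate at room temperature.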

[19] = target: Glucocorticoid receptor (Homo sapiens) (UniProt P04150); experiment: qHTS assay to identify small molecule antagonists of the glucocorticoid receptor (GR) signaling pathway (AID 720692; active means well fitted inhibition curve with a large enough effect in the signal ratio in the repeat runs, not every such curve was filed as active; the % refers to the signal ratio; further: on the % scale 0 is the no-effect control and ±100 the full control effect)
Procedure, shortened: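 GR-bla HeLa cells carrying a GRE-driven beta-lactamase reporter received compound after 4 h plating, then dexamethasone (5 nM final). After 18 h at 37C, the FRET substrate was loaded for 2 h at room temperature and fluorescence read.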

[20] = qHTS assay for small molecule agonists of the p53 signaling pathway (AID 651631; calls by dose curve; further: potency means the concentration at half of the fitted maximal effect; nearly all actives have a fitted effect of over 15% in size)
Procedure, shortened: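 Readout was fluorescence from the LiveBLAzer FRET substrate, applied for 2 h at room temperature after 16 h compound exposure at 37 °C. Cells were the p53RE-bla HCT-116 line, with beta-lactamase driven by p53 response elements.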

Chain of Glucocorticoid receptor (Homo sapiens) (P04150 whole entry, looked up): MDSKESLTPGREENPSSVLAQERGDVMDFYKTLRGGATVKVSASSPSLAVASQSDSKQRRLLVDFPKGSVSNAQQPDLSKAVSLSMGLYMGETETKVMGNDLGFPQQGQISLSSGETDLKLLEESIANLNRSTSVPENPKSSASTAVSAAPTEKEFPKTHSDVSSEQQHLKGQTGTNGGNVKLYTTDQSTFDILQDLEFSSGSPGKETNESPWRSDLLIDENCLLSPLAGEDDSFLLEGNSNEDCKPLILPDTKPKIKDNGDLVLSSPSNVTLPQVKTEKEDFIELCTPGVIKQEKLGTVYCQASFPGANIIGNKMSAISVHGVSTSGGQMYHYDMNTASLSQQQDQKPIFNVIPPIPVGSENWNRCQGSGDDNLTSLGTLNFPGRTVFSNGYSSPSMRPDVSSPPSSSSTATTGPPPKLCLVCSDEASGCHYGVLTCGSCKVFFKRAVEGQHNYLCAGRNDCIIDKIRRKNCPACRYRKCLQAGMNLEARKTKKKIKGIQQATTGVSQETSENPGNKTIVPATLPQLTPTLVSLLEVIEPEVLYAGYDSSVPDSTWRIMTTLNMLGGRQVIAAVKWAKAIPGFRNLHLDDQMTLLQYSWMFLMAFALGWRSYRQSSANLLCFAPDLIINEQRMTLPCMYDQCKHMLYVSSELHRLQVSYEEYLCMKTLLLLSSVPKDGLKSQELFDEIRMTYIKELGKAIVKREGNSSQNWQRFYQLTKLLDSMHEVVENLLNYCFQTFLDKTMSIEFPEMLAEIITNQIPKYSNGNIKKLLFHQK

Cc1onc(-c2c(Cl)cccc2Cl)c1C(=O)N[C@@H]1C(=O)N2[C@@H]1SC(C)(C)[C@@H]2C(=O)O
inactive: Potency [1] | Potency [2] | Potency [3] | Potency [4] | Potency [5] | Potency [6] | Potency [7] | Potency [8] | Potency [9] | outcome [10] | Potency [11] | outcome [12] | Potency [13] | Potency [14] | Potency [15] | Potency [16] | Potency [17] | Potency [18]

N#CSc1ccc(N)c([N+](=O)[O-])c1
active: Potency [3] 61.5 µM | Potency [5] 61.5 µM
inactive: Potency [1] | Potency [2] | Potency [4] | Potency [6] | Potency [7] | Potency [8] | Potency [9] | outcome [10] | Potency [11] | outcome [12] | Potency [13] | Potency [14] | Potency [15] | Potency [16] | Potency [17] | Potency [18]

CCC(C)Nc1ccc(NC(C)CC)cc1 (stereo not given)
inactive: Potency [1] | Potency [3] | Potency [6] | Potency [7] | Potency [8] | Potency [9] | outcome [10] | Potency [11] | Potency [13] | Potency [14] | Potency [15] | Potency [16] | Potency [17]
active: Potency [2] 14 µM | Potency [4] 44.1 µM | Potency [5] 8.8 µM

CCCC(C)c1ccccc1O (stereo not given)
active: Potency [5] 30.6 µM
inactive: Potency [1] | Potency [2] | Potency [3] | Potency [4] | Potency [6] | Potency [7] | Potency [8] | Potency [9] | outcome [10] | Potency [11] | Potency [13] | Potency [14] | Potency [15] | Potency [16] | Potency [17] | Potency [18] | Potency [19]

Cn1cc(C(=O)[C@@H]2CCc3nc[nH]c3C2)c2ccccc21
inactive: Potency [1] | Potency [2] | Potency [3] | Potency [4] | Potency [5] | Potency [6] | Potency [7] | Potency [8] | Potency [9] | outcome [10] | Potency [11] | outcome [12] | Potency [13] | Potency [14] | Potency [15] | Potency [16] | Potency [17] | Potency [18]

Cc1cc(O)c(C(C)(C)C)cc1C(C)(C)C
active: Potency [2] 9.69 µM | Potency [3] 15.4 µM | Potency [4] 15.4 µM | Potency [5] 0.969 µM
inactive: Potency [1] | Potency [6] | Potency [7] | Potency [8] | Potency [9] | outcome [10] | Potency [11] | outcome [12] | Potency [13] | Potency [14] | Potency [15] | Potency [16] | Potency [17]

Cc1cc(C2CCCCC2)n(O)c(=O)c1
inactive: Potency [2] | Potency [3] | Potency [4] | fluorescence, relative to Rose Bengal [6] 0.33% [at 18.6 µM] | fluorescence, % of fluorescein control [7] -0.0302% [at 18.6 µM] | fluorescence, % of triamterene [8] -0.0951% [at 18.6 µM] | fluorescence, % of fluorescent control [9] -0.0357% [at 18.6 µM] | fluorescence, % of fluorescein [10] 0.0799% [at 18.6 µM] | fluorescence, % of fluorescent control [11] -0.0092% [at 18.6 µM] | activity change [12] 0.0414% [at 18.6 µM] | fluorescence, % of fluorescent control [13] 0.0163% [at 18.6 µM] | fluorescence, % of Rose Bengal [14] -0.0195% [at 18.6 µM] | fluorescence, % of fluorescent control [15] 0.0075% [at 18.6 µM] | fluorescence, % of fluorescein control [16] 0.005% [at 18.6 µM] | fluorescence, % of fluorescent control [17] 0.0031% [at 18.6 µM]
active: Potency [20] 8.04 µM | Potency [5] 3.2 µM

CCCCCCOC(=O)c1ccc(O)cc1
inactive: Potency [2] | Potency [3] | Potency [6] | Potency [7] | Potency [8] | Potency [9] | outcome [10] | Potency [11] | outcome [12] | Potency [13] | Potency [14] | Potency [15] | Potency [16] | Potency [17] | Potency [18]
active: Potency [1] 21.7 µM and 19.3 µM | Potency [4] 27.3 µM and 17.2 µM | Potency [5] 6.12 µM and 8.63 µM
